# Patent US20160355875, “METHODS AND KITS FOR DETECTING NUCLEIC ACID SEQUENCES OF INTEREST USING DNA-BINDING PROTEIN DOMAIN” (CELLECTIS, published 2016)
# T1: TALE RAGT2-Renila luciferase fusion (pCLS24992) (artificial, UniProt P14727 SEQ:21-699)
# T1 chain: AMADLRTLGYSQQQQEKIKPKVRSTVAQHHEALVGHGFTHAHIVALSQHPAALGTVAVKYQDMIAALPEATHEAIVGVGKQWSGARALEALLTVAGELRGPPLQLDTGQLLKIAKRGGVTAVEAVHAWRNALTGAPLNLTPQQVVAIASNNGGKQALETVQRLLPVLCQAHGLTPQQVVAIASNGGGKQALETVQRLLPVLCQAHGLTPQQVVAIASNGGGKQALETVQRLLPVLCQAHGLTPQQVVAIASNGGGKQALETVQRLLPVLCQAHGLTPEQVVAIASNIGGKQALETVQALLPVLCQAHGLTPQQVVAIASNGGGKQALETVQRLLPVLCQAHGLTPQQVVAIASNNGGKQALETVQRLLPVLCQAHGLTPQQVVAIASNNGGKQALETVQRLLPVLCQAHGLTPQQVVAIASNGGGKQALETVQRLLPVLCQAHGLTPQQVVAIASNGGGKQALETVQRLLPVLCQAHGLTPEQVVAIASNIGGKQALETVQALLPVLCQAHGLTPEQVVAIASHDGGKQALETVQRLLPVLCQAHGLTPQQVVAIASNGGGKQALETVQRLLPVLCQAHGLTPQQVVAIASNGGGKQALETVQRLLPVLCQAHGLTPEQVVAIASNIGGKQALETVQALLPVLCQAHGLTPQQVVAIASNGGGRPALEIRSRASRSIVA
# B1: pray SEQ 6 :bait (dsDNA)
# DNA 1: CATGGTTTATGGTTACTTATGG
# DNA 2: GTACAAAAAAGCAGTCGACTAGGGATAACAGGGTAATTATATAAACCTAACCCTCTTAGCATGAAGGTACCATAAGTAACCATAAACAATG
# Biological target: T1, TALE RAGT2-Renila luciferase fusion …
# Assay: mutation at T0 reduces luminescence by more than 60%; capture plus TALE binding
# Settings: tags: N-terminal His tag, C-terminal Renilla luciferase fusion; deltaN152 N-terminal domain, C11 C-terminal truncation; expressed in E. coli; label: biotin on bait; mismatched duplex
# Protocol: Different ssDNA targets (SEQ ID NO 6-20) harboring unique or multiple mutations with respect to the ssDNA wild type pray (SEQ ID NO 5, 10 pmol) were synthesized and used to assess the specificity of TALE RAGT2-Renila detector system. We first studied the effect of increasing amount of mutation within the ssDNA target on the luminescence of TALE RAGT2-Renila according to the detection protocol described earlier. Briefly, 10 pmol of ssDNA wild type or mutated were incubated with the ssDNA biotinylated pray already immobilized on the streptavidine coated plate. The mixture was heated and allow to cool down to RT. After washing the well with high and low salt containing TBST buffers, an excess of TALE RAGT2-Renila was added to the well (^{˜}300 pmol total), the unbound was then removed by two low salt buffer washing steps and the reaction mixture was added to determine luminescence. The luminescence obtained for each of the ssDNA prays used is illustrated in FIG. 20.
binder,measurement,value
B1,binding signal,< 40 % of WT
